# The whole screen tested about 310,000 compounds, of which about 14,000 (4.5%) showed an effect of 50% or more. The effect is printed as a negative number. The full list was thinned out, with strong results kept by preference.
# Molecular target: human ether-à-go-go-related gene (hERG) potassium channel (human, UniProt Q12809)
# Assay: primary screen, population patch clamp on CHO cells stably expressing hERG; higher = less effect of the substance
# 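Note: peak tail current of the secondary pulse compared with the same well before compound.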
# human ether-à-go-go-related gene (hERG) potassium channel, sequence (Q12809 whole entry, looked up): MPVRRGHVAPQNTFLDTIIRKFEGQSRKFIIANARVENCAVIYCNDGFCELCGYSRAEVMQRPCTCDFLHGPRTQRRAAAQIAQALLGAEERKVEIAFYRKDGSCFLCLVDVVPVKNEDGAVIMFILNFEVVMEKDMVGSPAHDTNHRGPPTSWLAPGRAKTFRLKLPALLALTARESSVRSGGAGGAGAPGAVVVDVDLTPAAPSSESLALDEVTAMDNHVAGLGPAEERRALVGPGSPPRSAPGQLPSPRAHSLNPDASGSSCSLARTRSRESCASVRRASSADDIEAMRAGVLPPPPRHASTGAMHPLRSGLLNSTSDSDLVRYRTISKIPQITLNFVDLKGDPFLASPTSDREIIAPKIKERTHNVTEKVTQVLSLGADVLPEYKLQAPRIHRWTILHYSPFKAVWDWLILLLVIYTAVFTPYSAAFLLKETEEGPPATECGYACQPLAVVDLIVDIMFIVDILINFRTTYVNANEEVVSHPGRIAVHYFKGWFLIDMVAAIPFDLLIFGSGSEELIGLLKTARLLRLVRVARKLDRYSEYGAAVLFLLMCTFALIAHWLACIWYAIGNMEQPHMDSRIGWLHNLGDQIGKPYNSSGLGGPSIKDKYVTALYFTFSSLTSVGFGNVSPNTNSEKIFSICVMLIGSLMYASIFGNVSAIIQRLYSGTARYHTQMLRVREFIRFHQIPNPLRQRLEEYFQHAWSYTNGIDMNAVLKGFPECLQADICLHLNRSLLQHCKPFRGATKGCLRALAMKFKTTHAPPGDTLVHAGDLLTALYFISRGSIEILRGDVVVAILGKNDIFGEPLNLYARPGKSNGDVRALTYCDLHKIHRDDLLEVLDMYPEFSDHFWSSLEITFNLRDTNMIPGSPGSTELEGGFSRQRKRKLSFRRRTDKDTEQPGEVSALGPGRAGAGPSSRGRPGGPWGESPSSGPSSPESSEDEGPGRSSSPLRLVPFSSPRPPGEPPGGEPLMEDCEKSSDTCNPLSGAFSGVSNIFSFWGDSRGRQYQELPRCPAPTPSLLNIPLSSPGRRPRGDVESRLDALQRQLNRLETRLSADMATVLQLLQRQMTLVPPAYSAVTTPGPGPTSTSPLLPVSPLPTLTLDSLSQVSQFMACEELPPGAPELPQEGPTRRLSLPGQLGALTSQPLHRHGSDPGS
row,Structure (SMILES),"hERG current change (%, negative = inhibition) at 10uM"
1,COc1ccccc1CC(=O)NCCc1c[nH]c2ccccc12,5.81%
2,COc1ccc(CNC(=O)CCSCc2ccc(C)cc2)cc1,-16.2%
3,CCn1cc(CNC(=O)c2ccc3nc(Cc4ccc(OC)cc4)oc3c2)cn1,6.8%
4,O=C(NCc1ccccc1CN1CCCC1)c1cccc(N2CCCC2=O)c1,-3.11%
5,CCOc1ccc(-c2c(C(=O)N/N=C(\C)c3cccs3)nnn2-c2nonc2N)cc1,12.9%
6,CC(=O)c1ccc(OCC(=O)NCc2ccc(F)cc2)cc1,-11.5%
7,Cc1nc2ccccc2nc1CSc1nncs1,5.39%
8,CCOC(=O)c1cc2c(=O)n3ccccc3nc2n(CCOC)c1=NC(=O)c1c(-c2c(F)cccc2Cl)noc1C,2%
9,O=c1c2c(-c3cccs3)csc2ncn1-c1ccccc1,-28.3%
10,CCc1nccn1CCC(=O)N1CCCC(N2CCN(c3cccc(Cl)c3)CC2)C1 (stereo not shown),-36.1%
11,COc1ccc(C(=O)COC(=O)CNC(=O)c2ccc(OC)cc2)cc1,-52.6%
12,Cc1ccc(C(=O)N/C(=C\c2ccc(F)cc2)C(=O)NCCN2CCOCC2)cc1,-75.6%
13,O=C(NCc1cccnc1)c1cccs1,11.7%
14,Cc1ccc(S(=O)(=O)C2(C(=O)NCc3ccccc3Cl)CC2)cc1,-15.2%
15,O=C1CC2(CCN(C(=O)C3CC(=O)N(c4ccccc4)C3)CC2)Oc2ccccc21 (stereo not shown),-77.4%
16,CC(C(=O)OCC(=O)c1ccccc1)N1C(=O)C2C3CCC(C3)C2C1=O (stereo not shown),10.5%
17,O=C(COC(=O)COc1ccccc1[N+](=O)[O-])Nc1ccccc1Br,3.82%
18,C1CCC(OCCN2CCN(CCOC3CCCCC3)CC2)CC1,-37.1%
19,Cc1ccccc1NC(=O)CSc1ccncc1,-1.94%
20,Cc1nnc(SCC(=O)NCc2ccco2)n1-c1ccccc1,26.1%
21,CSc1ccc(CN(C)CC(=O)Nc2ccc(NC(C)=O)cc2)cc1,-25.8%
22,O=C(NC1CN2CCC1CC2)c1cccc(Cl)c1 (stereo not shown),3.72%

row,Structure (SMILES),"hERG current change (%, negative = inhibition) at 10uM"
1,CCOc1ccccc1CN1CCN(Cc2nc3ccccc3s2)CC1CCO (stereo not shown),-74.8%
2,O=C(COC(=O)c1ccccc1[N+](=O)[O-])NNC(=O)c1cccs1,-15.7%
3,O=C(CN1CCN(S(=O)(=O)c2cccc(Cl)c2)CC1)N1CCCCC1,-24.8%
4,O=C(COc1ccc(-c2ccccc2)cc1)N/N=C/c1ccccc1Br,19.7%
5,COc1ccc(-c2csc(N(CCCN(C)C)C(=O)c3cccs3)n2)cc1.Cl,-73.9%
6,CCCOc1ccc(CC(CC(=O)O)(C(=O)O)C(=O)O)cc1,13.5%
7,CCN(CC)CCNC(=O)CSc1c2c(nc3cc(Cl)ccc13)CCCC2,-64.1%
8,Cc1ccc(C(=O)N2CCN(c3ncccn3)CC2)cc1,12.6%
9,S=C(NC1CCCCC1)N(CCc1nc2ccccc2[nH]1)C1CCCC1,4.83%
10,C=CCn1c(-c2ccc(Cl)cc2)c[nH]c1=S,19.4%
11,Cc1ccc(C)c(SCC(=O)NNC(=O)c2csc(N3CCOCC3)n2)c1,-55.1%
12,Cc1nc(C(=O)Nc2ccc(Cl)cc2)nn1-c1ccc([N+](=O)[O-])cc1,-58.6%
13,O=C(c1ccc(Cl)nc1)N1CCN(C/C=C/c2ccccc2)CC1,-44.1%
14,N/C(=N\OC(=O)c1ccccc1)c1ccn[nH]1,-1.07%
15,Cc1cc2nc(CCN3CCOCC3)n(S(=O)(=O)c3ccc(C(C)(C)C)cc3)c2cc1C,-3.7%
16,CC(=O)CCc1ccc(OCCCCN2CCC(Cc3ccccc3)CC2)cc1.O=C(O)C(=O)O,-79.5%
17,Cc1ccc(NC(=O)CCN2C(=O)C3CCCCC3C2=O)c(O)c1 (stereo not shown),11.9%
18,COc1ccc(C(=O)CCN2CCN(c3ccccc3OC)CC2)cc1.Cl,-50.3%
19,Cn1c(-c2ccc(F)cc2)cnc1NCc1ccccc1,-46.7%
20,Cc1ccc(CN2CC(C(=O)N3CCN(S(=O)(=O)c4c(F)cccc4F)CC3)CC2=O)cc1 (stereo not shown),-2.83%
21,CCc1cc(CNC(=O)CC2C(=O)NCCN2Cc2ccccc2C(F)(F)F)on1 (stereo not shown),10%
22,O=C(C1CCCN(S(=O)(=O)c2cccc3nsnc23)C1)N1CCCCCC1 (stereo not shown),-16.8%

row,Structure (SMILES),"hERG current change (%, negative = inhibition) at 10uM"
1,Cc1ccc(NC(=O)CSc2nnc(Cc3ccccc3)c(=O)[nH]2)c(C)c1,-51.4%
2,Cc1cccc(NC(=S)N(CCCN2CCOCC2)Cc2ccco2)c1,-29.9%
3,CCn1nccc1C(=O)Nc1nc2ccccc2n1CCN1CCCCC1,-39.8%
4,CC(Oc1ccc(Br)cc1)C(=O)N1CCC(C(N)=O)CC1 (stereo not shown),-78.1%
5,COc1ccc(C(=O)Nn2c(SCC(=O)NCC3CCCO3)nc3ccccc3c2=O)cc1 (stereo not shown),2.75%
6,CCOC(=O)Cc1cc(=O)n2[nH]c(-c3ccc(Cl)cc3)cc2n1,-20.4%
7,Cn1c(SCC(=O)c2ccccc2)nnc1C1COc2ccccc2O1 (stereo not shown),-11.9%
8,CCCCNCc1cc(Br)c(OCC(=O)NCc2ccccc2)c(OC)c1.Cl,-39.4%
9,CC1CCc2nc(NC(=O)CN3CCOCC3)sc2C1 (stereo not shown),-4.5%
10,CCC1CCCCN1CCCn1c(=S)[nH]c2ccccc2c1=O (stereo not shown),-56.2%
11,CC(C)=CCN1CCN(Cc2cccn2-c2ccccn2)CC1CCO (stereo not shown),-55.4%
12,CN(Cc1ccccc1)C(=O)CNC(=O)Cn1cnc2ccccc2c1=O,-7.88%
13,O=C(CN1c2ccccc2S(=O)(=O)c2ccccc21)NCc1ccccc1,9.11%
14,COc1ccccc1/C=N/NC(=O)c1cccc(NC(=O)c2ccccc2C)c1,-4.64%
15,COc1ccc(Nc2nc(C)cc(C)n2)cc1Cl.Cl,0.588%
16,COC(=O)c1c(C)n(Cc2ccccc2)c2ccc(O)cc12,14.8%
17,CSc1nc2c(c(=O)[nH]1)C(c1ccncc1)C(C(=O)OC(C)C)=C(C)N2 (stereo not shown),-0.441%
18,CCn1cc(SCC(=O)Nc2cc(C)on2)c2ccccc21,7.98%
19,CCn1c(SCC(=O)N2CCCC2)nc2ccccc2c1=O,-23%
20,COc1ccc(N2CCN(CCCNC(=O)CN3CCN(Cc4ccccc4C)C3=O)CC2)cc1,-46.5%
21,CCc1ccc(C2=NNC(=Nc3c(C)n(C)n(-c4ccccc4)c3=O)SC2)cc1,34.4%
22,C=C(C)COc1ccc(-c2nc(N)ncc2-c2ccc(Br)cc2)c(O)c1,23.6%

row,Structure (SMILES),"hERG current change (%, negative = inhibition) at 10uM"
1,Cc1ccsc1/C=N/Nc1ncc(Cl)cc1Cl,5.75%
2,COCCn1nc2cc(C(=O)NCc3cc(C(F)(F)F)cc(C(F)(F)F)c3)ccc2c1OC,21.8%
3,Cc1cccc(-n2c(SCC(=O)O)nc3sc4c(c3c2=O)CCCC4)c1,16.6%
4,CC(C)(c1ccccc1)c1ccc(OCCN)cc1.Cl,-20.2%
5,CC[C@H](C)/C=C(C)/C=C/C1=CC2=CC(=O)[C@]3(C)OC(=O)[C@@H](C(C)=O)[C@@H]3C2=CO1,4.65%
6,Cc1cccn2c(=O)c3cc(C(=O)NCc4ccco4)c(=N)n(C4CCCC4)c3nc12,-78.8%
7,O=C(CSCc1ccccc1Br)N/N=C/c1ccc(OCC(=O)N2CCCCC2)cc1,-15.9%
8,O=S(=O)(c1ccccc1F)N1CCN(c2nc(-c3cccnc3)nc3ccccc23)CC1,-41.9%
9,Br.N=c1n(CC(=O)c2cccc([N+](=O)[O-])c2)c2ccccc2n1Cc1ccccc1,-17.9%
10,CC1CCN(CC(=O)Nc2ccccc2-c2ccccc2)CC1,-25.1%
11,COc1ccccc1CNC(=O)c1c(O)c2cc(OC)c(OC)cc2[nH]c1=O,6.86%
12,Cc1cc(C)nc(/N=C(\N)Nc2cccc(OCc3ccccc3)c2)n1,-74.1%
13,Cc1ccc(C)c(S(=O)(=O)N2CCCOC2CNC(=O)C(=O)NCc2ccccn2)c1 (stereo not shown),5.01%
14,O=C(COc1ccccc1)N1CCN(C(=O)c2ccc([N+](=O)[O-])cc2)CC1,-62.4%
15,CN1C(C(=O)NCCc2cccs2)CC2Cn3c(nc4ccccc43)C21 (stereo not shown),-27.3%
16,COc1ccc2[nH]cc(C(=O)C(=O)N3CCCCC3)c2c1,5.35%
17,S=C(NCCSCc1c(Cl)cccc1Cl)Nc1ccccc1,-3.31%
18,C=C(C)C1CC=C(CN2CCC(O)CC2)CC1 (stereo not shown),-6.28%
19,COc1ccc(/C(N)=C/C(=O)C(C)(C)C)cc1,-5.64%
20,COC(=O)c1cccc(NS(=O)(=O)c2ccc(OC)cc2)c1C,-1.48%
21,CCOCC(=O)Nc1ccc(Br)c(C)c1,4.88%
22,Cc1nc2ccccn2c1C(=O)CSc1ccc(Cl)cc1Cl,-4.24%

# Reference: publication PMC4336329 (PLoS ONE, 2015)
